Screens (PubChem BioAssay)
Most compounds without a hit are left out; they make up all but 12% or so of the library.
G9a inh: qHTS Assay for Inhibitors of Histone Lysine Methyltransferase G9a. Potency, µM (series often up to 102 µM), for the others: at the top dose activity, negative = inhibition, usual class: inhibitors. AID 504332, 2011. 350,000 tested, 8.8% active. G9a H3K9 monomethylation, AlphaScreen, 2 h; also: % is scaled to controls: 0 for no effect and ±100 for the full control effect; nearly all actives have a fitted effect of over 75% in size
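Compounds were preincubated with 20 nM G9a for 15 min, after which biotinylated H3K9 peptide (500 nM) and SAM (20 uM) started a 2 h room-temperature reaction. Monomethylated product was quantified by antibody-based AlphaScreen chemiluminescence.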
JMJD2A Tudor: qHTS Assay for Inhibitors of JMJD2A-Tudor Domain. Lysine-specific demethylase 4A (Homo sapiens), O75164. AlphaScreen JMJD2A-Tudor / H3K4me3 peptide binding. Potency, µM (top dose mostly 114 µM), for inactives: top-dose activity change, negative = inhibition, hits mostly inhibitors. 390,000 tested, 4.4% active. AID 504339, 2011; also: % is scaled to controls: 0 for no effect and ±100 for the full control effect; nearly all actives have a fitted effect of over 50% in size
Target sequence (O75164 whole entry, looked up, the tested form may be a part): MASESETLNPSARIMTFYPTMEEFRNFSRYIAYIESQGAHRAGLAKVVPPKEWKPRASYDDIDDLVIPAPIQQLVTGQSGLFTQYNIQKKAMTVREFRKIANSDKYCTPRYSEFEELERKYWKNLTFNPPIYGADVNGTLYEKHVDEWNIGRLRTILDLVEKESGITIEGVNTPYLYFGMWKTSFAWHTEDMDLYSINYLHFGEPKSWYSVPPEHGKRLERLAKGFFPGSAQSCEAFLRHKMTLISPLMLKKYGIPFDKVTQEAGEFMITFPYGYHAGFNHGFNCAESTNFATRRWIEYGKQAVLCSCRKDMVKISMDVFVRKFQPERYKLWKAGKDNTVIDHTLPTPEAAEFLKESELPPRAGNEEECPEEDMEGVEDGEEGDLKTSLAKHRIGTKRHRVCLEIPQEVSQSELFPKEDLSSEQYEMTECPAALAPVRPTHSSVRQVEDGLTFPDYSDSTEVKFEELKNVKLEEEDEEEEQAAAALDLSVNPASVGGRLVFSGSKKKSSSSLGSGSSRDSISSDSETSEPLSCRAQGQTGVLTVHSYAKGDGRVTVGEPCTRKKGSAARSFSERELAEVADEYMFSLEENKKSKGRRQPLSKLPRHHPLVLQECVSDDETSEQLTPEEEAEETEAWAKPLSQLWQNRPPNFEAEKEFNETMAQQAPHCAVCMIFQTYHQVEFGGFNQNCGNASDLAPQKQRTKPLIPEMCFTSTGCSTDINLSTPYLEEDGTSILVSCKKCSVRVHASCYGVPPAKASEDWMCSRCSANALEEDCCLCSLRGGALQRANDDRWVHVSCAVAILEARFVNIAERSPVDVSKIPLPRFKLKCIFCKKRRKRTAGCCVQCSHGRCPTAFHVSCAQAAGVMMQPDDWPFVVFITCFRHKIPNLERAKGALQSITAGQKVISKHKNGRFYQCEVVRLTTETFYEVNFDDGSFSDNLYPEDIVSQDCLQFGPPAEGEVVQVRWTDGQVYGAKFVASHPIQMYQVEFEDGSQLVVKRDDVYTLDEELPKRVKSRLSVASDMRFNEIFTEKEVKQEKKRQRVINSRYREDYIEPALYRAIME
BAZ2B inh: qHTS Assay for Inhibitors of BAZ2B. AlphaScreen BAZ2B-H3K14Ac peptide displacement. Potency, µM (doses to about 114 µM), without a hit: at the highest dose activity change, negative = inhibition, most hits filed as inhibitors. 360,000 tested, 4.4% active. AID 504333, 2011; also: % is scaled to controls: 0 for no effect and ±100 for the full control effect; nearly all actives have a fitted effect of over 60% in size
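BAZ2B 50 nM plus b-H3(5-23)K14Ac 50 nM, PBS pH 7.4/0.01% Tween-20, 30 min RT; compound added (max 110 uM), 30 min RT; streptavidin donor/Ni-chelate acceptor beads 10 ug/mL final, 20 min dark; AlphaScreen read.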
L3MBTL1 inh: qHTS Assay for the Inhibitors of L3MBTL1. Lethal(3)malignant brain tumor-like protein 1 (Homo sapiens), Q9Y468. AlphaScreen L3MBTL1–H3K9me1 peptide binding. Potency, µM (top dose mostly 57.1 µM), without a hit: at the highest dose activity, negative = inhibition, usual class: inhibitors. 230,000 tested, 0.66% active; also: % is scaled to controls: 0 for no effect and ±100 for the full control effect; nearly all actives have a fitted effect of over 60% in size
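L3MBTL1 50 nM + b-AHA-H3(1-15)K9me1 75 nM, 30 min RT; compound added, 30 min RT; streptavidin donor/Ni-chelate acceptor beads 10 ug/mL each final, 30 min RT dark; AlphaScreen read.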
HP1b chromo inh: HTS for Inhibitors of HP1-beta Chromodomain Interactions with Methylated Histone Tails; AlphaScreen HP1-beta / biotin-H3K9me3 peptide binding; Potency, µM (doses to about 114 µM), inactives show at the top dose activity change, negative = inhibition, hits mostly inhibitors; 390,000 tested, 0.56% active; AID 540317, 2011; also: nearly all actives have a fitted effect of over 70% in size
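HP1-beta protein (50 nM final) preincubated 30 min at room temperature with biotinylated H3(1-18)K9me3 peptide (50 nM) in PBS pH 7.4, 0.01% Tween-20, then compound added for 30 min. AlphaScreen streptavidin donor/nickel chelate acceptor beads (10 ug/mL final), 30 min dark, luminescence read.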
Sfp inh: qHTS Assay for Inhibitors of Bacillus subtilis Sfp phosphopantetheinyl transferase (PPTase); 4'-phosphopantetheinyl transferase ffp (Bacillus subtilis), Q9F4F7; Biochemical Sfp PPTase activity, qHTS; Potency, µM, for the others: largest response in the series, negative = inhibition, hits mostly inhibitors; 310,000 tested, 3.5% active; AID 1490, 2009;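 also: the enzyme is Sfp with the accession as filed and its product quenches rhodamine fluorescence; 0% = enzyme reaction without inhibitor and -100% = no enzyme wells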
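Step 1, compound plus 15 nM Sfp-PPTase, 15 min, room temperature. Step 2, add rhodamine-CoA (5 uM) and BHQ-2-YbbR (12.5 uM). Step 3, read 525/598 nm fluorescence at 0 and 30 min.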
Numbers without * were called inactive; ? = inconclusive; · = no result shown; ! = repeats disagree; [ ] = another dose, or the depositor's remark. Calls follow the shape of the dose curve; as a rule, active = well fitted curve in the direction sought with a large enough effect; inconclusive = small, poorly fitted or top-dose-only effect, or another doubt; inactive = no such curve, though single readings can be large; an effect the other way counts as inactive or inconclusive. Potency is read from the fitted curve at half-maximal effect.

SMILES	G9a inh	JMJD2A Tudor	BAZ2B inh	L3MBTL1 inh	HP1b chromo inh	Sfp inh
CC1CCCC/C1=N\NS(=O)(=O)c1ccc(Br)cc1 (stereo unspecified)	3.55µM*	-1.6%	-5.0%	·	47.1%	17.2%
CN1CCN(C(CNC(=O)c2c(F)cccc2F)c2ccc3c(c2)OCO3)CC1 (stereo unspecified)	1.9%[59 µM]	-10.3%	-1.6%	·	18.0%[57 µM]	·
O=C(NC(=S)Nc1ccc2c(c1)OCCO2)c1ccccc1	39.8µM*	?	44.7µM*	-5.3%	?	-8.1%
CN(C)C1=NCCN1CC1CCCC1	-1.3%[2.33 µM]	-24.6%	9.0%	2.1%	22.2%	·
COc1ccnc(CSC(N)=Nc2ccc(F)cc2)c1	7.08µM*	22.4µM*	50.1µM*	-2.9%	-10.6%	22.4µM*
O=C(/C=C/c1ccc(O)c(O)c1)OC(Cc1ccc(O)c(O)c1)C(=O)O (stereo unspecified)	3.55µM*	12.6µM*	39.8µM*	·	?	79.4µM*!
CC1(C)CC(=O)c2cc(-c3nc(-c4ccc(Cl)cc4)cs3)c(=O)[nH]c2C1	14.1µM*	3.1%	0.7%	·	29.3%	·
O=C(O)CSc1nnc(-c2ccc(Cl)cc2Cl)n1-c1ccc(Cl)cc1	12.6%[0.501 µM]	-17.1%	-14.8%	-0.6%[2.29 µM]	31.9%	23.5%
Cc1cccc(NC(=O)CSc2nc(=O)n(Cc3cccnc3)c3c2CCC3)c1C	5.6%[59 µM]	-8.8%	-0.8%	·	-8.3%	·
Cc1ccc(/C=C/S(=O)(=O)NCC(=O)OCC(=O)Nc2ccc(C(N)=O)cc2)cc1	44.7µM*	-13.8%	5.3%	6.1%	21.8%	·
COc1ccc(N2CCN(CCNC(=O)c3ccc4nc5ccccc5c(=O)n4c3)CC2)cc1	6.7%	-3.9%	-15.0%	·	28.9%	10.6%
Cc1ccc(-n2nnnc2SCC(=O)NC2CC2)cc1C	68.3%	-8.2%	-16.9%	·	28.1%	8.8%
C/C(=N\NC(=O)Cc1ccccc1)c1ccc(Br)s1	·	-4.1%	?	9.4%	29.8%	11.5%
S=C(NCC1CCCO1)c1ccc(Br)cc1 (stereo unspecified)	8.91µM*	-33.8%	-3.7%	-3.7%	?	20µM*
O=C(NNC(=O)C1CCN(Cc2ccc(F)cc2Cl)CC1)Nc1ccc([N+](=O)[O-])cc1	·	-23.9%	-17.6%	1.7%	68.9%	9.7%
O=C(CSc1nc2ccccc2[nH]1)NCC1CCCO1 (stereo unspecified)	31.6µM*	-7.1%	-7.7%	4.9%	17.6%	-2.8%
CCCC(=O)Nc1c(I)cc(I)c(C[C@H](CC)C(=O)O)c1I	?	·	·	·	·	2.3%
NS(=O)(=O)c1ccc(NC(=O)CCCCC(=O)Nc2ccc(S(N)(=O)=O)cc2)cc1	8.6%	89.1µM*	-3.2%	·	63.3%	1.4%
Cc1cc(C([O-])=C(C(=S)Nc2ccc(F)cc2)[n+]2ccccc2)c(C)n1-c1ccc(F)cc1	·	·	·	·	50.1µM*	·
Cc1ccc(NC(=O)CSc2nc(N)c3c4c(sc3n2)CSC(C)(C)C4)cc1	18.5%[59 µM]	-9.0%	-34.4%	-11.7%	16.3%	11.3%
Brc1cccc(OCCCCn2cncn2)c1	25.1µM*	25.1µM*	50.1µM*	8.4%	?	?
CCCCc1c(C)nc2nc(SCc3ccc(Cl)cc3)[nH]n2c1=O	?	-8.4%	6.0%	·	39.5%	-0.1%
COC(=O)c1c(NC(=O)c2ccc([N+](=O)[O-])o2)sc2c1CCN(C(C)C)C2	?	?	-33.4%	·	3.1%	3.3%
CCOC(=O)CSc1nc2c(sc(=S)n2-c2ccc(CC)cc2)c(=O)[nH]1	?	-23.9%	-23.1%	·	28.9%	14.5%
C[C@@]12CC[C@@H]3c4ccc(O)cc4CC[C@H]3[C@H]1C[C@@H](O)[C@H]2O	24.4%[21.5 µM]	·	·	·	·	34.5%
SMILES	G9a inh	JMJD2A Tudor	BAZ2B inh	L3MBTL1 inh	HP1b chromo inh	Sfp inh
O=[N+]([O-])c1cccnc1N1CCOCC1	·	-17.3%	-3.1%	-4.1%	24.5%	0.6%
O=c1cc(CO)oc(C(Nc2ccccn2)c2ccccc2Cl)c1O (stereo unspecified)	1.12µM*	28.2µM*	?	·	?	50.1µM*
COc1ccc(OC)c(C(c2nnnn2CC2CCCO2)N2CCN(C3CCCC3)CC2)c1 (stereo unspecified)	?	-17.1%	?	-5.6%	13.3%	5.5%
O=C(c1cccs1)N1CCc2c([nH]c3ccccc23)C1c1ccc(Cl)cc1 (stereo unspecified)	?	-35.8%	-38.9%	-9.4%	-17.9%	16.5%
CCOC(=O)c1c(NC(=O)c2cc(-c3ccc(OC)c(OC)c3)on2)sc(C)c1C	-32.7%[59 µM]	-2.4%	4.0%	·	22.3%	·
CCN1CCN(C(=O)c2cc(S(=O)(=O)Nc3ccc(S(C)(=O)=O)cc3)ccc2Cl)CC1	50.1µM*	-7.8%	-22.6%	4.9%	26.1%	15.4%
Cc1ccccc1CCNCc1c(C(=O)O)c(C)n(Cc2c(F)cccc2Cl)c1C	-5.3%[59 µM]	-21.5%	-16.0%	·	12.5%	·
Cn1c(=O)c2ccccc2n(CC(=O)NCCC2=CCCCC2)c1=O	28.2µM*	0.7%	-0.5%	·	9.7%	-10.2%
CC(=O)Nc1ccc(S(=O)(=O)N[C@@H](C)C(=O)N2CCN(c3ccccn3)CC2)cc1	·	11.3%	·	·	39.3%	·
O=C(O)Cn1nnc(-c2cccs2)n1	11.5%	-4.1%	-1.8%	6.3%	11.5%	31.6%
Cc1ccc(C[C@@H](NS(=O)(=O)c2ccc(C(=O)O)cc2)C(=O)O)cc1	0.7%[12.7 µM]	-1.4%	3.0%	4.8%	·	13.4%
Cc1cc(C(=O)CSc2nnc(CCC(N)=O)n2C)c(C)n1C1CC1	50.1µM*	-18.6%	-6.8%	-7.4%	8.9%	·
Cc1ccnc(NC(=O)c2cc3ccccc3oc2=O)c1	4.8%	-17.5%	0.0%	11.3%	8.2%	2.9%
COc1ccc(CNc2ccc(C(=O)O)cc2)cc1	-45.6%[59 µM]	-10.8%	-5.4%	6.7%	56.1%	5.6%
CSCC(C)N1CCC(n2nccc2NC(=O)c2ccc3c(c2)OCO3)CC1 (stereo unspecified)	27.7%	-7.5%	-8.1%	·	31.4%	8.4%
Cc1nonc1CC(=O)N1CCCC(C(=O)c2cccc(C(F)(F)F)c2)C1 (stereo unspecified)	14.8%	-11.3%	5.6%	3.7%	48.2%	8.3%
Cc1ccc(Cl)c(OCCCCN(C)Cc2ccccc2)c1	10µM*	2.82µM*	-34.8%	3.7%	-35.8%	-11.6%
Cc1ccc(-c2ccc(CCC(=O)O)n2C(C)C)cc1	79.4µM*	-30.3%	?	·	-2.5%	17.3%
